Experimental data published in PubChem BioAssay AID1159580 (chemical genetic matrix, 2015).
Hit rate of the full screen: of about 5,500 compounds, about 2,000 (36%) were called active. About 18% were inconclusive and are not listed. Rule as the data show it: active = normalized growth mostly below about 0.91 (no sharp cut-off); inconclusive = no clear call, values can overlap the other calls; inactive = mostly above about 0.92. This is one part of the list.

Test: chemical genetic growth profiling, strain panel (AID 1159580);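 also: tested at 20 µM; growth read once vehicle control cultures reached saturation at 30 °C; 1 = growth at the plate median or of vehicle wells; lower values mean less growth of the strain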
Details: S. cerevisiae deletion strains, growth OD

Measured: normalized growth

NC(=NCCC[C@H](N)C(=O)O)N[N+](=O)[O-]
inactive: locus YAL013W, strain DEP1, hits give low values 0.99 | locus YAL021C, strain ccr4, hits give low values 1.02 | locus YAL026C, strain drs2, hits give low values 1.03 | locus YAL030W, strain snc1, hits give low values 1.02 | locus YBL061C, strain skt5, hits give low values 1.02 | locus YBR009C, strain hhf1, hits give low values 1.02 | locus YBR021W, strain FUR4, hits give low values 0.992 | locus YBR023C, strain chs3, hits give low values 1.02 | locus YBR171W, strain sec66, hits give low values 1.03 | locus YBR229C, strain ROT2, hits give low values 1 | locus YBR231C, strain swc5, hits give low values 1.02 | locus YBR279W, strain paf1, hits give low values 1.02 | locus YCL011C, strain gbp2, hits give low values 1.03 | locus YCL016C, strain dcc1, hits give low values 1.02 | locus YCL029C, strain bik1, hits give low values 0.994 | locus YCL069W, strain vba3, hits give low values 1.01 | locus YCR088W, strain abp1, hits give low values 1.03 | locus YDL005C, strain med2, hits give low values 1.03 | locus YDL035C, strain GPR1, hits give low values 1 | locus YDL040C, strain nat1, hits give low values 1.02 | locus YDL074C, strain BRE1, hits give low values 0.978 | locus YDL101C, strain DUN1, hits give low values 1 | locus YDL134C, strain PPH21, hits give low values 1.01 | locus YDL185W, strain tfp1, hits give low values 1.01 | locus YDL192W, strain arf1, hits give low values 1.01 | locus YDR001C, strain nth1, hits give low values 1.01 | locus YDR069C, strain doa4, hits give low values 1.03 | locus YDR101C, strain arx1, hits give low values 0.946 | locus YDR137W, strain rgp1, hits give low values 1.05 | locus YDR150W, strain NUM1, hits give low values 0.992 | locus YDR159W, strain sac3, hits give low values 0.991 | locus YDR162C, strain NBP2, hits give low values 1.02 | locus YDR195W, strain ref2 1.04 | locus YDR297W, strain sur2, hits give low values 1.02 | locus YDR318W, strain mcm21, hits give low values 1.01 | locus YDR334W, strain swr1, hits give low values 1.02 | locus YDR335W, strain msn5, hits give low values 1.03 | locus YDR388W, hits give low values 1.02 | locus YDR392W, strain spt3, hits give low values 1.03 | locus YDR502C, strain sam2, hits give low values 1.01 | locus YEL003W, strain gim4, hits give low values 1.02 | locus YEL037C, strain rad23, hits give low values 1.03 | locus YEL061C, strain CIN8 (second series), hits give low values 1.01 | locus YEL061C, strain CIN8, hits give low values 0.983 | locus YER015W, strain faa2, hits give low values 1.03 | locus YER016W, strain bim1, hits give low values 1.01 | locus YER110C, hits give low values 1.01 | locus YER111C, strain swi4, hits give low values 1.04 | locus YER155C, strain BEM2 (second series), hits give low values 1.06 | locus YER155C, strain BEM2, hits give low values 1 | locus YER167W, strain BCK2, hits give low values 0.998 | locus YFR010W, strain ubp6, hits give low values 1.03 | locus YGL078C, strain dbp3, hits give low values 1 | locus YGL086W, strain mad1, hits give low values 0.982 | locus YGL167C, strain pmr1, hits give low values 1.02 | locus YGL173C, strain kem1, hits give low values 1.02 | locus YGL227W, strain vid30, hits give low values 1.01 | locus YGL240W, strain doc1, hits give low values 1.04 | locus YGL248W, strain PDE1, hits give low values 1 | locus YGL253W, strain hxk2, hits give low values 1.02 | locus YGR078C, strain PAC10, hits give low values 0.972 | locus YGR135W, strain pre9, hits give low values 1.06 | locus YGR229C, strain SMI1, hits give low values 1.01 | locus YGR252W, strain gcn5, hits give low values 1.07 | locus YHR013C, strain ard1, hits give low values 1.05 | locus YHR027C, strain rpn1, hits give low values 1.02 | locus YHR030C, strain SLT2, hits give low values 0.994 | locus YHR079C, strain IRE1 (second series), hits give low values 1.01 | locus YHR094C, strain hxt1, hits give low values 1.01 | locus YHR129C, strain ARP1, hits give low values 1.01 | locus YHR142W, strain chs7, hits give low values 1.05 | locus YHR200W, strain rpn10, hits give low values 0.996 | locus YIL066C, strain RNR3, hits give low values 1.01 | locus YIL073C, strain SPO22, hits give low values 1.05 | locus YIL125W, strain kgd1, hits give low values 0.999 | locus YIR030C, strain dcg1, hits give low values 1.01 | locus YJL092W, strain hpr5, hits give low values 1.02 | locus YJL095W, strain BCK1 (second series), hits give low values 1.03 | locus YJL095W, strain BCK1, hits give low values 1 | locus YJL115W, strain asf1, hits give low values 1.04 | locus YJL129C, strain trk1, hits give low values 1.05 | locus YJL134W, strain LCB3, hits give low values 1 | locus YJL154C, strain vps35, hits give low values 1.02 | locus YJL164C, strain tpk1, hits give low values 1.02 | locus YJL166W, strain qcr8, hits give low values 1.03 | locus YJL168C, strain set2, hits give low values 0.999
